The record followed here is ChEMBL document CHEMBL3988442, “University of Dundee, Small-Polar-MMV Screening Library” (2021).

Parameters in all cases: scale not given: direction of the effect not stated beside the values
The target of assay [1] is Protein translocase subunit SecA (Escherichia coli (strain K12)) (UniProt P10408). As to the kind of experiment: Assay to Identify E. coli SecA ATPase Inhibitors. It is filed as functional. The note with it: 30 µM.
The target in assay [2] is T1, Ubiquitin-activating enzyme e1, putative (Leishmania donovani (strain BPK282A1)) (UniProt E9BSI1).
T1 sequence (whole entry): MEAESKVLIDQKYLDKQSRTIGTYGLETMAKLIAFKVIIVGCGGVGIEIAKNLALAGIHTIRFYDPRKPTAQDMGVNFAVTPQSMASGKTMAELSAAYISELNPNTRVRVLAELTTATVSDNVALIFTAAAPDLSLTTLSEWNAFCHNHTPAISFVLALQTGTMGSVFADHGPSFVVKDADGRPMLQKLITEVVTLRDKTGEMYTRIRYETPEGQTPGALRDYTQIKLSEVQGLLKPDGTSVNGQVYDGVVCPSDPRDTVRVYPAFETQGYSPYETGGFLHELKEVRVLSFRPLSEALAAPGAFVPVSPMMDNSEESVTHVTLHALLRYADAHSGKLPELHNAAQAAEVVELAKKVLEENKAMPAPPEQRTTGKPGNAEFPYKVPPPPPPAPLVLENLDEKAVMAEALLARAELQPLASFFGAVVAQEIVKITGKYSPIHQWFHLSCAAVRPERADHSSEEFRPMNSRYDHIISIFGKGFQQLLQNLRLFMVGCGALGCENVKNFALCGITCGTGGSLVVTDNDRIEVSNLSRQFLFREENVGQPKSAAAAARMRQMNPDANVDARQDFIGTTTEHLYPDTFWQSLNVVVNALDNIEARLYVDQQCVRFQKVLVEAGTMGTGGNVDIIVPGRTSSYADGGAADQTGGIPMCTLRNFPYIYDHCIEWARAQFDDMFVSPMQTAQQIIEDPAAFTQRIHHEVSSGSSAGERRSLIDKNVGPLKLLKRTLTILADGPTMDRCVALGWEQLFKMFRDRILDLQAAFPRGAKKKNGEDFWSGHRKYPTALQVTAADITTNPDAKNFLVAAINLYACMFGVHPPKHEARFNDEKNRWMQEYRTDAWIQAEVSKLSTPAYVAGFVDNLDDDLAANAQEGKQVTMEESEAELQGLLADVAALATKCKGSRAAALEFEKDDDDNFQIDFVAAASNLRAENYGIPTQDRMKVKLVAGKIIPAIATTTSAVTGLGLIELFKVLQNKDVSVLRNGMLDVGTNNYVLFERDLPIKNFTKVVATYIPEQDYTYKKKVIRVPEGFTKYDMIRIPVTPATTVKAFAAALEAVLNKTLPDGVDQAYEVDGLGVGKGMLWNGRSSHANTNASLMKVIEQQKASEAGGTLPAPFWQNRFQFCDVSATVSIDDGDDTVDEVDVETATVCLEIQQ
As to the kind of experiment: Leishmania donovani Ubiquitin Activating Enzyme (LdE1). It is filed as functional. The conditions noted are these: 30 µM.

Assay [3] concerns the target AMP-activated protein kinase, AMPK (Homo sapiens) (UniProt P54646+O43741+P54619+Q9UGJ0+Q9Y478+Q13131+Q9UGI9). The assay is described as follows: AMP-dependent Kinase enzyme assay. An in vitro enzyme assay that detects ADP turnover that is directly proportional to AMPK activity. This uses naive AMPK that is activated during the assay with MK-8722. It counts as functional. The conditions noted are these: 30 µM.

Assay [4] has as its target Sialic acid-binding Ig-like lectin 9 (Homo sapiens) (UniProt Q9Y336). The assay is described as follows: Hs-Siglec9 ALPHAscreen SOP 20170721. The conditions noted are these: 10 µM. For orientation: In Alpha technology, singlet oxygen from a donor bead excites a nearby acceptor bead.
For the next assay, the system named is Trypanosoma cruzi. As to the kind of experiment: Trypanosoma cruzi phosphomannomutase and mannose-1-phosphate guanylyltransferase assay. It counts as functional. The conditions noted are these: 10 µM.
For assay [5], the target named is T2, Arginase-2, mitochondrial (Homo sapiens) (UniProt P78540).
T2 sequence (whole entry): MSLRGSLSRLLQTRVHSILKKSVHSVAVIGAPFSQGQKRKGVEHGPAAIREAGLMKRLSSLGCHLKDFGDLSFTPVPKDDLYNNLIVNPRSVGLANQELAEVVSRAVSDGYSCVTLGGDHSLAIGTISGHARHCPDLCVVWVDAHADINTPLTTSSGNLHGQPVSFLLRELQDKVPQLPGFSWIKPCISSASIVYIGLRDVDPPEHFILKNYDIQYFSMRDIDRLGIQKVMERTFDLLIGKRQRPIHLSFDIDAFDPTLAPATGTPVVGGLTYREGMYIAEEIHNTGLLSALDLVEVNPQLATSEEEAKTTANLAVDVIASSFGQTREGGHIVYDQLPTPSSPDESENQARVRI
The assay is described as follows: in vitro enzyme assay to detect the production of urea directly proportional to the activity of Arginase II. Also: in the data most compounds retested in dose-response had high values. It is filed as functional. The note with it: 33.3 µM.

Assay [6] concerns the target T3, Proteasome subunit beta (Trypanosoma cruzi) (UniProt O96673).
T3 sequence (whole entry): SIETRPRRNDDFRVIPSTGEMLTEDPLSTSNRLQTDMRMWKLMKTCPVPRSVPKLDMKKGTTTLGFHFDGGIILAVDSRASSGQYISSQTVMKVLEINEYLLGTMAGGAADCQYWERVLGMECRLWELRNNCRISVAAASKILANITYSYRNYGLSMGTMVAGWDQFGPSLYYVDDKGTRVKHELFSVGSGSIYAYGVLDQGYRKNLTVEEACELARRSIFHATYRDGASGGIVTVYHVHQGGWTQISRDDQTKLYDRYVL
The assay is described as follows: Trypanosoma cruzi proteasome chymotrypsin-like activity (TcProtChymo) assay. Also: in the data most compounds retested in dose-response had high values. It counts as functional. The conditions noted are these: 9.37 µM.

For another assay, the species on record is Homo sapiens. The assay is described as follows: To identify inhibition of the IFN signalling (Jak-Stat) pathway via expression of an eGFP reporter gene under the control of an IFN-stimulated response element (ISRE) containing MxA promoter. It is filed as functional. The conditions noted are these: 30 µM.
In assay [7] the target is T4, Tyrosyl-tRNA synthetase, putative (Trypanosoma cruzi (strain CL Brener)) (UniProt Q4DSP6).
T4 sequence (whole entry): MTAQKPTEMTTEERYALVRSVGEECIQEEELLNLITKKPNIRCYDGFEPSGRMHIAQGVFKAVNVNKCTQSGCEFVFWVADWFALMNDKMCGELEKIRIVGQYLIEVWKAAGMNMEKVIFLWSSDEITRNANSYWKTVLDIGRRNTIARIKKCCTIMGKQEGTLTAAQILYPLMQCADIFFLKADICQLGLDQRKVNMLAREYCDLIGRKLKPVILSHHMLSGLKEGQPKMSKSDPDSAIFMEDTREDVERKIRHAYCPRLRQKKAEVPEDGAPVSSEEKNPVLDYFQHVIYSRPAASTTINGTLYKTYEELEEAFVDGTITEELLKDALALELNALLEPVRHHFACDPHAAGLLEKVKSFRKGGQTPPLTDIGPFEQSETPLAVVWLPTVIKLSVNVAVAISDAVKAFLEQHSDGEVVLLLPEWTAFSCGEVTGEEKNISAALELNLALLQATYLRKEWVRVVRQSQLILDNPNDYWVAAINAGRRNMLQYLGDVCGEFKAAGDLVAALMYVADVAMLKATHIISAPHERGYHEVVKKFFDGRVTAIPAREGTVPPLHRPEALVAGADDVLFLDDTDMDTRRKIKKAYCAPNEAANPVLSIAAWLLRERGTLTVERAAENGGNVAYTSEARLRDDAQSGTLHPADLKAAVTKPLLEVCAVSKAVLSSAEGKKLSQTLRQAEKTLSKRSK
As to the kind of experiment: Trypanosoma cruzi tyrosyl tRNA synthetase (TcYRS) _High Tyrosine SOP. Also: in the data most compounds retested in dose-response had high values. The note with it: 30 µM. It counts as functional.

Assay [8] addresses T4, Tyrosyl-tRNA synthetase, putative (Trypanosoma cruzi (strain CL Brener)). As to the kind of experiment: Trypanosoma cruzi tyrosyl tRNA synthetase (TcYRS) SOP. It is filed as functional. The conditions noted are these: 30 µM.
For assay [9], the target named is Chromo domain-containing protein 1 (Saccharomyces cerevisiae (strain ATCC 204508 / S288c) (Baker's yeast)) (UniProt P32657). The assay is described as follows: ScCHD-1 Enzyme Inhibition Assay. Also: in the data most compounds retested in dose-response had high values. It is filed as functional. The conditions noted are these: 30 µM.
Sequence of Chromo domain-containing protein 1 (Saccharomyces cerevisiae (strain ATCC 204508 / S288c) (Baker's yeast)) (P32657 whole entry, the tested form may be a part): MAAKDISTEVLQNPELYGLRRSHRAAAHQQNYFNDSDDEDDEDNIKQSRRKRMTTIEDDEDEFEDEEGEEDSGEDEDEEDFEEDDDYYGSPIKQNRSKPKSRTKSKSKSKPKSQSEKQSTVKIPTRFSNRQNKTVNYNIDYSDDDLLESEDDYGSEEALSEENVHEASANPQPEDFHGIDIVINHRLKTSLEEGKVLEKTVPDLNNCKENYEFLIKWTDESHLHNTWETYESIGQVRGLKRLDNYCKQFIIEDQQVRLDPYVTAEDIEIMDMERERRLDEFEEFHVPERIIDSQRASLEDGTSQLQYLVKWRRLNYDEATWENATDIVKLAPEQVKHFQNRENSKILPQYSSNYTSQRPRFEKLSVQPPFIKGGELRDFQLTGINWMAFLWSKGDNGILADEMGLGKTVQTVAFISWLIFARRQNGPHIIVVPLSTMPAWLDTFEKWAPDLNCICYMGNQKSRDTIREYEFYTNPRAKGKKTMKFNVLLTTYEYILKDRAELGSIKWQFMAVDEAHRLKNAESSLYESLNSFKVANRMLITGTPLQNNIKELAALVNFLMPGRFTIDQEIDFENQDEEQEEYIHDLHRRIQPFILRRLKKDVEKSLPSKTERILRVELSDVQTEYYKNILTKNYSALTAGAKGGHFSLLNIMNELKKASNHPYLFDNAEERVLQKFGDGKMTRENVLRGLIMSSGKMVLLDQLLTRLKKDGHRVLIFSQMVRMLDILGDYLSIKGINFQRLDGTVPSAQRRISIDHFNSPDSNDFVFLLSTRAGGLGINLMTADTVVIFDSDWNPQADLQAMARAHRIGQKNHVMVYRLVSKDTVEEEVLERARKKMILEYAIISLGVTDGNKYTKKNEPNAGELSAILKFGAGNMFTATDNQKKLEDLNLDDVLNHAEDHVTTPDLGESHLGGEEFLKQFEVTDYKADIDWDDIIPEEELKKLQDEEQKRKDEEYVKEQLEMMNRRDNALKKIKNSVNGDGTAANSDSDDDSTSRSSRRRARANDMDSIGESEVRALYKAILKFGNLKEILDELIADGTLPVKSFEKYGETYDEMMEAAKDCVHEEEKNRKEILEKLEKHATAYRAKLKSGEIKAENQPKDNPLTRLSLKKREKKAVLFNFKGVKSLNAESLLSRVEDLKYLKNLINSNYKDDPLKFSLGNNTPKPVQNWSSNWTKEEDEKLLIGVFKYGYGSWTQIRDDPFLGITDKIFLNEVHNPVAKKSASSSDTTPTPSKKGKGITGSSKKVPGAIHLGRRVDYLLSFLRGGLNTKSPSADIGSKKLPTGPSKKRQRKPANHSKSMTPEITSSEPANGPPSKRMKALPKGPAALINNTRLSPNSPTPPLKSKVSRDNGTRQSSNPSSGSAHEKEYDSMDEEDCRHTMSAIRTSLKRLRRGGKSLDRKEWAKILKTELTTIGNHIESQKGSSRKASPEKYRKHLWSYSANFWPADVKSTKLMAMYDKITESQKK

For some of these results: Results with a measured potency or affinity are listed apart.

Sequence of Sialic acid-binding Ig-like lectin 9 (Homo sapiens) (Q9Y336 whole entry): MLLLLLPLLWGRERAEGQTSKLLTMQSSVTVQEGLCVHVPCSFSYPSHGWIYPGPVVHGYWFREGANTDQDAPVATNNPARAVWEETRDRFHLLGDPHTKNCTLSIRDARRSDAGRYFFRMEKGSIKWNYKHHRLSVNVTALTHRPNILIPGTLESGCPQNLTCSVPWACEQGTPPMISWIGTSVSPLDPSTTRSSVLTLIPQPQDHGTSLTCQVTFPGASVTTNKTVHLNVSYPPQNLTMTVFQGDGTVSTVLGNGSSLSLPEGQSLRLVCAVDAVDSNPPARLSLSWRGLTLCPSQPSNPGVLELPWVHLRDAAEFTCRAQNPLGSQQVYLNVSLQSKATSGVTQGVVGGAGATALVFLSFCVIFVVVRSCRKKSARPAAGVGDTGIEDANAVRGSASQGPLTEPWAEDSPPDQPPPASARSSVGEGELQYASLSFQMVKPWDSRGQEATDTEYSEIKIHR
Sequence of Protein translocase subunit SecA (Escherichia coli (strain K12)) (P10408 whole entry): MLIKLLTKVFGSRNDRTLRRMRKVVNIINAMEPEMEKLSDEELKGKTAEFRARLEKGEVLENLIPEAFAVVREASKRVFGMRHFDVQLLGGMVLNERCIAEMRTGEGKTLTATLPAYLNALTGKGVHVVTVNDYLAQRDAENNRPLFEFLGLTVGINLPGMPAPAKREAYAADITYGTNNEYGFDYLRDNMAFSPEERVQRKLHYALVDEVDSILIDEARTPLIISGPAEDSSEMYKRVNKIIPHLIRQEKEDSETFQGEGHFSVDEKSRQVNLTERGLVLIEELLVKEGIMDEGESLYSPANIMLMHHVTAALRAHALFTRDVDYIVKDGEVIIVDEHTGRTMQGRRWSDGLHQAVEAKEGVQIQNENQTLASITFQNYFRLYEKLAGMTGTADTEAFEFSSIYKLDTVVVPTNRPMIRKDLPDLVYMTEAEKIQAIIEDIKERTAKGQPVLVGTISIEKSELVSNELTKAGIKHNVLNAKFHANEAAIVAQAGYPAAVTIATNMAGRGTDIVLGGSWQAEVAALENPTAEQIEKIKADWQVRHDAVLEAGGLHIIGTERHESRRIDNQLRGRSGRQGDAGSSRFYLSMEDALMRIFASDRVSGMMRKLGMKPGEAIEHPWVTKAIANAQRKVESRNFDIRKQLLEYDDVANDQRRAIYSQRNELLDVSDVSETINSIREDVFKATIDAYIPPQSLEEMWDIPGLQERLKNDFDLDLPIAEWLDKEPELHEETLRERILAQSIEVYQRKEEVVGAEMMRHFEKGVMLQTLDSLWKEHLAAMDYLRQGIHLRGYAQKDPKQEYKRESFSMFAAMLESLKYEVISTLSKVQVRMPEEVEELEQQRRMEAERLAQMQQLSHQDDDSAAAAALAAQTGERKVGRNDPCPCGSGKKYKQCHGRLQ

Turning to `Cc1nn(C)c(Cl)c1C1CCCN1c1ncnc2sccc12` (stereo not drawn), the Percent Effect in assay [1] is -6.84%; in [2], -2.67%; in assay [3], -2.13%; in [4] it was 8.98%; with Trypanosoma cruzi, 5.36%; in assay [5], 7.29%. Also, the Percent Effect in [6] is 1.4%; in the assay listed under Homo sapiens, 35.8%; in [7], 0.546%; in assay [8] it was 3.7%; in assay [9], 0.644%.

In the case of `CCn1cc(CN2CC3CCCN3C[C@H]2C)c(C)n1` (stereo partly drawn), the Percent Effect was -2.31% in [1]; 9.46% in assay [2]; 3.58% in [3]; -8.58% in assay [4]; -1.98% in the assay on Trypanosoma cruzi; -2.09% in [5]. The Percent Effect in assay [6] is 20.3%; in the assay listed under Homo sapiens, 2%; in [7], 4.3%; in [8], 9.09%; in assay [9] it was -14.7%.

Take `COc1cc(C(=O)Nc2nc(C)no2)ccc1C`: the Percent Effect in [1] was -6.11%; in assay [2] it was 25.3%; in assay [3], -1.3%; in assay [4], -0.471%; in the assay with Trypanosoma cruzi, 3.12%; in assay [5], -4.56%. Also, the Percent Effect is 4.83% in assay [6]; 33.2% in the assay filed under Homo sapiens; 7.39% in [7]; 26.6% in assay [8]; -8.84% in assay [9].

Consider `CCC1(CC)Cc2ccccc2-c2nc(CN(C)C)nc(O)c21`, for which the Percent Effect is -3.62% in [1]; 10.5% in assay [2]; 5% in assay [3]; 4.55% in assay [4]; 0.292% with Trypanosoma cruzi; -5.92% in [5]. Also, the Percent Effect in assay [6] is 12.8%; in the assay listed under Homo sapiens, 14.4%; in [7] it was 5.32%; in [8], 10.4%; in [9] it was -3.79%.

Consider `CN(Cc1ccc(F)cc1)C(=O)NCc1nnc2n1CCCCC2`, for which the Percent Effect in assay [1] is -8.45%; in [2], 12.7%; in assay [3] it was -3.69%; in assay [4], 5.52%; in the assay with Trypanosoma cruzi, 10.5%; in [5] it was -6.08%. Moreover, the Percent Effect in assay [6] was 7.62%; in the assay filed under Homo sapiens it was 15.3%; in assay [7], 6.4%; in assay [8], 13.9%; in assay [9], -15%.

Turning to `Cc1noc(C)c1CNC(=O)N1CCC(C(O)c2ccccc2)CC1` (stereo not drawn), the Percent Effect in assay [1] was -4.23%; in assay [2], 11%; in assay [3], -3.81%; in [4], 6.33%; with Trypanosoma cruzi it was 7.54%; in [5], -4.79%. Further, the Percent Effect is -1.8% in assay [6]; 11.9% in the assay filed under Homo sapiens; 2.08% in assay [7]; 13.6% in [8]; -3.08% in [9].

For `COc1ccc(C2OC(COc3ccccc3Br)=NN2C(C)=O)cc1` (stereo not drawn), the Percent Effect in assay [1] was -1.41%; in [2], 13%; in assay [3], -0.88%; in assay [4] it was -8.22%; in the assay with Trypanosoma cruzi, -5.23%; in assay [5] it was 3.23%. The Percent Effect in assay [6] is 9.22%; in the assay filed under Homo sapiens it was 4.18%; in assay [7] it was 0%; in assay [8], 1.28%; in assay [9] it was -8.68%.

Take `O=C1OCCN1CCc1nc(-c2cc3c4c(c2)CC(=O)N4CCC3)cs1`: the Percent Effect was -8.45% in assay [1]; 0% in [2]; 4.43% in [3]; -2.26% in [4]; -7.87% in the assay on Trypanosoma cruzi; -0.712% in assay [5]. Further, the Percent Effect in assay [6] was 9.97%; in the assay filed under Homo sapiens, 47.2%; in assay [7], 0.971%; in [8], 0%; in [9] it was -5.4%.
